Assay results taken from PubChem BioAssay (EPA / NIEHS).
Several values for one entry are separate records, joined by “and”; a condition that tells them apart may be missing. Equal values may be shown once. Where a structure was tested more than once in an assay, its records may differ in their call. Activity calls are given as the source filed them. Rule for the calls: active = hit-call score of the fitted dose curve at least 0.9, where 1 is the maximum; inactive = score below 0.9.

Assay: BSK_hDFCGF_Proliferation: Cell Proliferation Assessment in the BioMAP Diversity Plus: hDFCGF Assay (AID 2283059);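 note: curves fitted for both rise and fall of signal versus DMSO baseline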
Conditions: primary human foreskin fibroblasts
Description: BSK_hDFCGF is a cell-based, multiplexed-readout assay that uses foreskin fibroblast, a human skin primary cell, with measurements taken at 24 hours after chemical dosing in a 96-well plate.BSK_hDFCGF_Proliferation is an assay component measured in the BSK_hDFCGF assay. It measures […] related to cell proliferation using Sulforhodamine staining technology.Data from the assay component BSK_hDFCGF_Proliferation was analyzed into 1 assay endpoint. This assay endpoint, BSK_hDFCGF_Proliferation, was analyzed with bidirectional fitting relative to DMSO as the negative control and baseline of activity. Using a type of viability reporter, measures of total protein for gain or loss-of-signal activity can be used to understand the viability at the cellular-level. Furthermore, this assay endpoint can be referred to as a secondary readout, because this assay has produced multiple assay endpoints where this one serves a viability function. To generalize the intended target to other relatable targets, this assay endpoint is annotated to the cell cycle intended target family, where the subfamily is proliferation.
The levels of cell surface (or secreted, indicated by the prefix "s") biomarker endpoints were measured by ELISA. Overt cytotoxicity to cells in confluent adherent cultures (all systems other than the BT system) was assessed by measuring total protein levels using sulforhodamine B (SRB) staining in parallel cultures at the time of biomarker measurements, indicated as SRB endpoints. For proliferation assays for adherent cell types, individual cell types are cultured at sub-confluence and relative cell numbers quantified by SRB staining at time points optimized for each system (48 h: 3C and CASM3C systems; 72 h: BT and HDF3CGF systems; 96 h: SAg system). SRB was performed by staining cells with 0.1% SRB after fixation with 10% TCA and reading wells at 560 nm.Viability and proliferation of PBMC (T cells) was quantified by Alamar Blue reduction for the SAg and BT systems. For PBMC viability (referred to as PBMC Cytotoxicity within the assay endpoint names), cells were plated (75,000/well in a 96-well plate) and then chemical samples added for 1 h before addition of activators, SEB and TSST-1 (20 ng/mL final concentration each). Cells were incubated for 90 h. Then, Alamar Blue (20 uL/well) (Invitrogen, Cat DAL1100) was added for 6 h, and the plates were read with a fluorescence microplate reader at 546/580 nm (excitation/emission). For PBMC proliferation, cells were plated and activated as above but incubated for only 16 h prior to addition of Alamar Blue. Plates were read after 6 h.

SMILES	AC50	outcome
CCCCCCCCCCCC	11.6 µM (active) and 11.5 µM (active)	–
Cc1[nH]nc2c1N=C(c1ccccc1Cl)c1cc([N+](=O)[O-])ccc1N2	0.187 µM (active)	–
CCC(C)c1ccccc1O (stereo not given)	–	inactive
OCCN1CN(CCO)CN(CCO)C1	25.8 µM (active)	–
C=CC(=C)CC/C=C(\C)CCC=C(C)C	6.49 µM (active)	–
Clc1ccc(Nc2nnc(Cc3ccncc3)c3ccccc23)cc1	–	inactive
O=C1NS(=O)(=O)c2ccccc21	–	inactive
Cc1cccc2c1ccc1ccccc12	–	inactive
CN(C)c1ccc(C(=C2C=CC(=[N+](C)C)C=C2)c2ccccc2)cc1	0.0173 µM (active)	–
COc1cc(OC)nc(NC(=O)NS(=O)(=O)Nc2ccccc2C(=O)N(C)C)n1	–	inactive
COC1=CC(=O)C[C@@H](C)[C@]12Oc1c(Cl)c(OC)cc(OC)c1C2=O	–	inactive
CCCCC(CC)C(=O)OCCOCCOCCOCCOC(=O)C(CC)CCCC (stereo not given)	–	inactive
CCCCC=O	–	inactive
O=C(O)CCC(F)(F)C(F)(F)C(F)(F)C(F)(F)C(F)(F)C(F)(F)F	–	inactive
Cc1ccc(N=Nc2c(O)ccc3ccccc23)c(C)c1	–	inactive
CCCCCCCCCCCCCCCCCC[N+](C)(C)Cc1ccccc1	0.0156 µM (active)	–
CCCCC(CC)C(=O)O (stereo not given)	–	inactive
OCC(F)(F)C(F)(F)C(F)(F)C(F)(F)C(F)(F)C(F)(F)C(F)(F)C(F)(F)C(F)(F)C(F)(F)C(F)(F)F	–	inactive
COc1cccc(O)c1	–	inactive

SMILES	AC50	outcome
C=CC(=O)OCCC(F)(F)C(F)(F)C(F)(F)C(F)(F)C(F)(F)C(F)(F)C(F)(F)C(F)(F)F	30 µM (active)	inactive
O=S(=O)(O)C(F)(F)C(F)(F)C(F)(F)C(F)(F)C(F)(F)C(F)(F)C(F)(F)C(F)(F)C(F)(F)C(F)(F)F	1.46 µM (active) and 1.89 µM (active)	–
CC(C)(C)c1ccc(O)c(O)c1	7.12 µM (active)	–
Oc1ccc(Cc2ccccc2O)cc1	33.6 µM (active)	inactive
CC(=O)Nc1ccc(O)cc1	–	inactive
O=C(O)CCC(F)(F)C(F)(F)C(F)(F)C(F)(F)C(F)(F)F	–	inactive
CCCCCCCCCCCCOS(=O)(=O)O	16 µM (active)	–
CCCCCc1ccc(O)cc1	8.97 µM (active)	–
O=C(NCc1ncc(C(F)(F)F)cc1Cl)c1c(Cl)cccc1Cl	–	inactive
O=C(CC(=O)C(F)(F)C(F)(F)C(F)(F)F)c1cccs1	4.23 µM (active) and 4.92 µM (active)	–
O=C(NO)c1ccccc1	3.81 µM (active)	–
Cc1ccc(C(=O)c2ccccc2)cc1	32.4 µM (active)	–
O=C(O)C(F)(F)OC(F)(F)C(F)(F)OC(F)(F)C(F)(F)OC(F)(F)C(F)(F)C(F)(F)C(F)(F)F	7.93 µM (active) and 8.07 µM (active)	–
OCC(CO)(CBr)CBr	–	inactive
O=C1c2ccc(O)c(O)c2C(=O)c2c(O)ccc(O)c21	–	inactive
C[C@]12CC[C@@H]3c4ccc(O)cc4CC[C@H]3[C@@H]1C[C@@H](O)[C@@H]2O	–	inactive
O=C(CCCN1CCC(O)(c2ccc(Cl)cc2)CC1)c1ccc(F)cc1	4.55 µM (active)	–
O=C(c1ccccc1)c1ccccc1	–	inactive
CS(=O)(=O)c1ccc([C@@H](CC2CCCC2)C(=O)Nc2cnccn2)cc1Cl	20 µM (active)	–
